From the supplement of paper PMC10849652
The full data set covers some 7,900 targets. This sample favours those with a hit. About 0.6% of all pairs of compound and target were hits.

These targets were tested with C1COCCN1CCN2C3=CC=CC=C3N=C2NC(=O)C4=CC(=CC=C4)[N+](=O)[O-] [IRAK-1-4 Inhibitor I] (assay: log2 fold change, soluble protein after heating vs DMSO (PISA); higher = thermal stabilisation; K562 cells, 10 uM, 30 min; active = over 0.2 and 3.5 SD of the protein, either way, in both replicates (recomputed)).
Procedure, shortened: (§1)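 Values are thermal stability changes relative to control samples and are taken from duplicates. They are stated as log2 fold changes. Before quantification by TMTpro 16plex LC-MS/MS with equalised channel sums, K562 cells at 2×10^6 cells/mL were treated with 10 μM compound for 30 min, heated in aliquots for 3 min across 48°C-58°C, pooled, extracted in PBS with 0.5% NP-40 at 4°C, and centrifuged at 21,000xg for 90 min to give the soluble supernatant.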

Chain of UniProt Q92828 (Q92828 whole entry, looked up): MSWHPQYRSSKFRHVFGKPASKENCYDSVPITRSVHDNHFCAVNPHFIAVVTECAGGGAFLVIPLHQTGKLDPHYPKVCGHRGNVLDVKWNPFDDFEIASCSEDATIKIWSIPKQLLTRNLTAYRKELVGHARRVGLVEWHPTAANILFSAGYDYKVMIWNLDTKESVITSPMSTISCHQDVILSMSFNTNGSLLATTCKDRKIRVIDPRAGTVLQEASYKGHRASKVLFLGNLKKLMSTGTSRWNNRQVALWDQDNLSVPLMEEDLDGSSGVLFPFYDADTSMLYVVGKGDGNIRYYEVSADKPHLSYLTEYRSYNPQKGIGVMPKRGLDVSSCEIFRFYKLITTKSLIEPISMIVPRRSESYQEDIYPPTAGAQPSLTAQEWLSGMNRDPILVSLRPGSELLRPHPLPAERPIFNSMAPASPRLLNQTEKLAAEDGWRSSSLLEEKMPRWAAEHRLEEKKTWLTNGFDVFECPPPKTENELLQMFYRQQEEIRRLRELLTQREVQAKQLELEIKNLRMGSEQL
Chain of UniProt O75503 (O75503 whole entry, looked up): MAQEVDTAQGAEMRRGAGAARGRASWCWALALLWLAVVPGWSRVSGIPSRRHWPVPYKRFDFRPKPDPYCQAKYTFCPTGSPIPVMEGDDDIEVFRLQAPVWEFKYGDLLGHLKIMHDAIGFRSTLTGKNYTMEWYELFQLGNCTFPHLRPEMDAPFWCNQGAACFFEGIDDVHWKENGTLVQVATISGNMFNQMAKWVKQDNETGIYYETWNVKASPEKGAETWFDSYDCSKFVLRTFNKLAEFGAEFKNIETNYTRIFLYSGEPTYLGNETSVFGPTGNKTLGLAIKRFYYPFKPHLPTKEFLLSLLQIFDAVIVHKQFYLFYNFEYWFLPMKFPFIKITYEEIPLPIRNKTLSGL
Chain of UniProt O60583 (O60583 whole entry, looked up): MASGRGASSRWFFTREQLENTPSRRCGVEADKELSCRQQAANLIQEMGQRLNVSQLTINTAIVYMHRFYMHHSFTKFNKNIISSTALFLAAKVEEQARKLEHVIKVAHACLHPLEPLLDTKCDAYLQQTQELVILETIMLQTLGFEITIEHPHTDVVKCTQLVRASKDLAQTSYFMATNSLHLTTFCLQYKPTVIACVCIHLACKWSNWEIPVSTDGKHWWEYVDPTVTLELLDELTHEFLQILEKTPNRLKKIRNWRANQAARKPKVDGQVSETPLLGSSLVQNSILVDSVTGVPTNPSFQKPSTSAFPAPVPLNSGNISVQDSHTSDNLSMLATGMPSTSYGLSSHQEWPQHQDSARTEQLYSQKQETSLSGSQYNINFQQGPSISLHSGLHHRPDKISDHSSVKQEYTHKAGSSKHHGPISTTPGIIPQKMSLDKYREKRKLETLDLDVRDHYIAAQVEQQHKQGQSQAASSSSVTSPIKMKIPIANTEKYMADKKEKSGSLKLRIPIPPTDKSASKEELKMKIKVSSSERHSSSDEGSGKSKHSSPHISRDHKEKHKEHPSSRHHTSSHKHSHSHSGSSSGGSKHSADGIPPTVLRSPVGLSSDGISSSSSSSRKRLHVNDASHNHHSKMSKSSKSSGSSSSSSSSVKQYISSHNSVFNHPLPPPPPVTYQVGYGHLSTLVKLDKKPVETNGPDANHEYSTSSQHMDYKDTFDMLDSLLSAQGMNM
Chain of UniProt Q9BWU1 (Q9BWU1 whole entry, looked up): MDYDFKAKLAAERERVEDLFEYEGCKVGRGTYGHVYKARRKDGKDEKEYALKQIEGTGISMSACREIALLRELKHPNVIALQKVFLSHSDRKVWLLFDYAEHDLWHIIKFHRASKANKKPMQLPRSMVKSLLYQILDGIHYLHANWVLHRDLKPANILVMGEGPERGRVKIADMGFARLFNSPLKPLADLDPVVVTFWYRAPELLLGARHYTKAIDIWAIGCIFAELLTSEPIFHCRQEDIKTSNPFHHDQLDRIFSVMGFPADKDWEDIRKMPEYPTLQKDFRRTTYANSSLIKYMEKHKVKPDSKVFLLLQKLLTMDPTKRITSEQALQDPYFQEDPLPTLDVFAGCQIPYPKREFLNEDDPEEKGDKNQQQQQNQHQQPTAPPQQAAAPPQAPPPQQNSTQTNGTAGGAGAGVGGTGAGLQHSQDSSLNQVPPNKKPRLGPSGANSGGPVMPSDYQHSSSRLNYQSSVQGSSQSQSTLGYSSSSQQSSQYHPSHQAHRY
Chain of UniProt Q14677 (Q14677 whole entry, looked up): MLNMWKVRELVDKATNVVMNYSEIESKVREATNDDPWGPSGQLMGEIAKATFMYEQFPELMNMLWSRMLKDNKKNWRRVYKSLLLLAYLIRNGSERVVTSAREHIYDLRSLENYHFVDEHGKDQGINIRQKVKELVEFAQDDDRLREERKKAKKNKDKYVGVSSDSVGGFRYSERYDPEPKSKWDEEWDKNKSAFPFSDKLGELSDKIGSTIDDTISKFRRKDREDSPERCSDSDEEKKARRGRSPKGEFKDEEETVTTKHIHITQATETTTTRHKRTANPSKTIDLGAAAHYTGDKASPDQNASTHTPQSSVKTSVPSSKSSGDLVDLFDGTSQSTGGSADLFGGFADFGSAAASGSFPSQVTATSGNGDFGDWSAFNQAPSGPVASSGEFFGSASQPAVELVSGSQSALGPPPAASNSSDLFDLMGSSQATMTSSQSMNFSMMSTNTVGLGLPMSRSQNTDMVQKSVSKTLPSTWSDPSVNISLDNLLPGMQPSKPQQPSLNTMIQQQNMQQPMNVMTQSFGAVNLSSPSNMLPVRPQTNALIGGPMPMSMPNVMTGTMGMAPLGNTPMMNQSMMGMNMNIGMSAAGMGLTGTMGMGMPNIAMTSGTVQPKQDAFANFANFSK
Chain of UniProt Q6UUV7 (Q6UUV7 whole entry, looked up): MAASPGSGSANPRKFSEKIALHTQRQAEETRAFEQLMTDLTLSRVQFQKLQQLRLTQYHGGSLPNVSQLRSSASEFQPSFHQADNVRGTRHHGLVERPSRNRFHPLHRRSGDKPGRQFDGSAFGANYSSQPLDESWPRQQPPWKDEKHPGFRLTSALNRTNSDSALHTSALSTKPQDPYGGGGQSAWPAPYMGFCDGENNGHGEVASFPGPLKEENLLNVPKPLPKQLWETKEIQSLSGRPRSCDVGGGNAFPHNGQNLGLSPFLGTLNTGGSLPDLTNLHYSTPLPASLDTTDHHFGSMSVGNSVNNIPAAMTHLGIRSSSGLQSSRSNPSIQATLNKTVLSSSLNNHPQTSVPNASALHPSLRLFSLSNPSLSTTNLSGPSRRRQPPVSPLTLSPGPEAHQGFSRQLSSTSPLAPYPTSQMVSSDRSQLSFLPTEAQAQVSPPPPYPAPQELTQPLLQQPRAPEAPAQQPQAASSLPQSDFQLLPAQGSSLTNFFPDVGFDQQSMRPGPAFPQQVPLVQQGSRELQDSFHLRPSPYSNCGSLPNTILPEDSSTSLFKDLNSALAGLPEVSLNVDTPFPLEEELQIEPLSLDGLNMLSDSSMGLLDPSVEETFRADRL
Chain of UniProt P30281 (P30281 whole entry, looked up): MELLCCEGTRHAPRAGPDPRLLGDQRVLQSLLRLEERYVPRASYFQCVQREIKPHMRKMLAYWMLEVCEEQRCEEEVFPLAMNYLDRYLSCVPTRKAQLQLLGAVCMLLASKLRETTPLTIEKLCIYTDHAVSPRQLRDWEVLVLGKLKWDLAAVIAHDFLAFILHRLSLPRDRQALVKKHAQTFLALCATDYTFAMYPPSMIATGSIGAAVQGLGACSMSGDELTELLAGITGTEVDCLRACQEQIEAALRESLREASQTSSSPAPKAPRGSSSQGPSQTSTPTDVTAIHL
Chain of UniProt O75122 (O75122 whole entry, looked up): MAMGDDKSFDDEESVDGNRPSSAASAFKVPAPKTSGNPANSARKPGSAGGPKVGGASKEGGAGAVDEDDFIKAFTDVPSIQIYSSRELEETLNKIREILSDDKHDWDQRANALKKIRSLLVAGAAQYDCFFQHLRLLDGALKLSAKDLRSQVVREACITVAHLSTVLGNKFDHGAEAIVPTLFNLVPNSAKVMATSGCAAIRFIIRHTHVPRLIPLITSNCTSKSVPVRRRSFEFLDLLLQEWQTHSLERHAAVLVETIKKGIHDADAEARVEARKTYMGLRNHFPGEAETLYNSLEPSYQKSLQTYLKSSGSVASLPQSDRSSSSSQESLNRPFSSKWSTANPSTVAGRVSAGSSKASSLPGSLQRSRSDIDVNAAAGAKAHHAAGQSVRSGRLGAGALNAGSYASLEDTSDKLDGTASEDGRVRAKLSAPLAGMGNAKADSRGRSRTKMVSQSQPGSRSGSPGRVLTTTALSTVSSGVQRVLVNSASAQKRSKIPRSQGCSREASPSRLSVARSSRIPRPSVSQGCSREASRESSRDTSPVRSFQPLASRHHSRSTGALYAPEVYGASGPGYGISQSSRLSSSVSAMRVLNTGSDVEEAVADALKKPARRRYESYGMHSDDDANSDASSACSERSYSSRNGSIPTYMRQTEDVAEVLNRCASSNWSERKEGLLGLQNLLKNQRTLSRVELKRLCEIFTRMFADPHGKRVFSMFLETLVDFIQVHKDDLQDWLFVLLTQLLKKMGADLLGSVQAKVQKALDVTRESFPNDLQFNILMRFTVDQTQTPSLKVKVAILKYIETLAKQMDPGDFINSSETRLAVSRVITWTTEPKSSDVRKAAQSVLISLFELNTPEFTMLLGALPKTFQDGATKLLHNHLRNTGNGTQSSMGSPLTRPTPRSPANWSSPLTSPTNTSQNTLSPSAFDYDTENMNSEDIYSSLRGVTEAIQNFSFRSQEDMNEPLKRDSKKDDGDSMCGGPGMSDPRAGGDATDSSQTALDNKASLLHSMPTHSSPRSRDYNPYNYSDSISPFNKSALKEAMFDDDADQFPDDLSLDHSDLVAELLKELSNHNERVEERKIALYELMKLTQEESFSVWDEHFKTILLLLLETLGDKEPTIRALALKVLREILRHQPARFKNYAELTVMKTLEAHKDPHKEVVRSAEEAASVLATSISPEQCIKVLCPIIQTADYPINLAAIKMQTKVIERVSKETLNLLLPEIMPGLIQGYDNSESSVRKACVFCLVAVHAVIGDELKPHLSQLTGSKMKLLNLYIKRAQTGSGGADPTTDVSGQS
Chain of UniProt P33552 (P33552 whole entry, looked up): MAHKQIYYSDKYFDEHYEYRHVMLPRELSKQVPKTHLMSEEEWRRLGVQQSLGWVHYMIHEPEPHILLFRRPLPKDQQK

Target	log2 fold change
CLN3 (UniProt Q13286)	0.106 (inactive)
CLN5 (UniProt O75503)	0.023 (inactive)
CLASP2 (UniProt O75122)	0.027 (inactive)
CASK (UniProt O14936)	0.036 (inactive)
CRLS1 (UniProt Q9UJA2)	-0.03 (inactive)
CLCN5 isoform 2 (UniProt P51795)	-0.019 (inactive)

What follows are targets tested with C=CC(=O)N1CCC[C@@H](n2nc(-c3ccc(Oc4ccccc4)cc3)c3c(N)ncnc32)C1 [ibrutinib] in the same assay as above.
Procedure, shortened: as §1

Target	log2 fold change
CORO2A (UniProt Q92828)	-0.068 (inactive)
CCNDBP1 (UniProt O95273)	-0.184 (inactive)
CSNK1A1 isoform 3 (UniProt P48729)	0.029 (inactive)
CCND3 (UniProt P30281)	-0.063 (inactive)
CRMP1 isoform 2 (UniProt Q14194)	0.038 (inactive)
CASP7 isoform 3 (UniProt P55210)	-0.005 (inactive)
CFAP47 (UniProt Q6ZTR5)	-0.109 (inactive)
CKS2 (UniProt P33552)	-0.087 (inactive)
CA1 (UniProt E5RIF9)	0.161 (inactive)
CNN3 (UniProt Q15417)	-0.067 (inactive)
CRTC3 (UniProt Q6UUV7)	-0.035 (inactive)
CS (UniProt F8VU34)	-0.137 (inactive)
CD68 (UniProt P34810)	0.057 (inactive)

The targets below were run with CC(=O)c1cnc2ccc(-c3cc(Cl)c(O)c(Cl)c3)nc2c1N[C@H]1CC[C@H](CN(C)C)CC1 in the same assay as above.
Procedure, shortened: as §1

Target	log2 fold change
CORO2A (UniProt Q92828)	-0.022 (inactive)
CD84 (UniProt Q9UIB8)	-0.166 (inactive)
CDK19 (UniProt Q9BWU1)	0.541 (active)
CCNDBP1 (UniProt O95273)	0.071 (inactive)
CLINT1 (UniProt Q14677)	0.059 (inactive)
CCNT2 (UniProt O60583)	-0.797 (active)
CNN1 (UniProt P51911)	-0.086 (inactive)
CCND3 (UniProt P30281)	0.078 (inactive)
CRMP1 isoform 2 (UniProt Q14194)	-0.224 (inactive)
CLN5 (UniProt O75503)	-0.03 (inactive)
CFAP47 (UniProt Q6ZTR5)	0.153 (inactive)
CKS2 (UniProt P33552)	-0.168 (inactive)
COMMD3-BMI1 (UniProt R4GMX3)	0.055 (inactive)
CLASP2 (UniProt O75122)	-0.852 (inactive)
CCDC187, A0A1W2PQX5	-0.14 (inactive)
CLPTM1L (UniProt G5E9Z2)	-0.03 (inactive)
CNN3 (UniProt Q15417)	-0.007 (inactive)
CAD (UniProt H7BZB3)	-0.322 (inactive)
C5orf30 (UniProt Q96GV9)	-0.917 (active)
CLINT1 isoform 3 (UniProt Q14677)	0.135 (inactive)
CHPT1 (UniProt Q8WUD6)	0.023 (inactive)
CASK (UniProt O14936)	-0.483 (active)
CLN8 (UniProt Q9UBY8)	-0.164 (inactive)

What follows are targets tested with CC(C)(C)Cn1c(N)nc2ccc(-c3[nH]c(C(C)(C)C)nc3-c3ccc(F)cc3)nc21 [ralimetinib] in the same assay as above.
Procedure, shortened: as §1

Target	log2 fold change
CORO2A (UniProt Q92828)	0.019 (inactive)
CDK19 (UniProt Q9BWU1)	-0.133 (inactive)
CCNDBP1 (UniProt O95273)	0.168 (inactive)
CCNT2 (UniProt O60583)	0.191 (inactive)
CLN3 (UniProt Q13286)	-0.05 (inactive)
CCND3 (UniProt P30281)	-0.076 (inactive)
CFAP58 (UniProt Q5T655)	-0.04 (inactive)
CLASP2 (UniProt O75122)	-0.067 (inactive)
CNRIP1 (UniProt Q96F85)	-0.051 (inactive)
CCDC187, A0A1W2PQX5	-0.237 (inactive)
CRTC3 (UniProt Q6UUV7)	0.048 (inactive)
CLINT1 isoform 3 (UniProt Q14677)	0.139 (inactive)
CHPT1 (UniProt Q8WUD6)	-0.132 (inactive)
CLCN5 isoform 2 (UniProt P51795)	-0.154 (inactive)
CLN8 (UniProt Q9UBY8)	0.643 (inactive)

The targets below were run with CC(C)(O)CC(=O)NCCn1ccc2ncnc(Nc3ccc(Oc4cccc(C(F)(F)F)c4)c(Cl)c3)c21 in the same assay as above.
Procedure, shortened: as §1

Target	log2 fold change
CD84 (UniProt Q9UIB8)	0.068 (inactive)
CDK19 (UniProt Q9BWU1)	-0.02 (inactive)
CLINT1 (UniProt Q14677)	0.221 (inactive)
CCNT2 (UniProt O60583)	0.059 (inactive)
CNN1 (UniProt P51911)	-0.071 (inactive)
CLN3 (UniProt Q13286)	-0.011 (inactive)
CCND3 (UniProt P30281)	0 (inactive)
CLN5 (UniProt O75503)	0.001 (inactive)
CASP7 isoform 3 (UniProt P55210)	-0.003 (inactive)
CFAP47 (UniProt Q6ZTR5)	0.006 (inactive)
COMMD3-BMI1 (UniProt R4GMX3)	-0.003 (inactive)
CNRIP1 (UniProt Q96F85)	-0.255 (inactive)
CCDC187, A0A1W2PQX5	0.201 (inactive)
CLPTM1L (UniProt G5E9Z2)	-0.556 (inactive)
CA1 (UniProt E5RIF9)	-0.052 (inactive)
CNN3 (UniProt Q15417)	-0.138 (inactive)
CRTC3 (UniProt Q6UUV7)	-0.104 (inactive)
C5orf30 (UniProt Q96GV9)	0.059 (inactive)
CLINT1 isoform 3 (UniProt Q14677)	0.102 (inactive)
CHPT1 (UniProt Q8WUD6)	0.223 (inactive)
